# Results taken from the supplement of paper PMC6555819.
# How the values were obtained:
# Experiment in all cases: PBM binding z-score (relative to random genomic background probes); higher = stronger binding; sequences stand for … in GC…GCGATTGACAGCGTAGAATGAAGG
# [1] = system: FXR:RXRa (NR concentration 270 nM, RXRa partner concentration 90 nM)
# In short: (§1)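 Binding z-scores take random background probes as their reference. They come from custom Agilent 4×180K protein-binding microarrays incubated 1 h with ligand-free nuclear receptor dimers, with antibodies against each partner (one per run) detecting binding. Scanned fluorescence was regression-normalized.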
# [2] = system: LXRa:RXRa (NR concentration 270 nM, RXRa partner concentration 90 nM)
# In short: as §1
# [3] = system: LXRa homodimer (NR concentration 270 nM)
# In short: as §1
# [4] = system: LXRb:RXRa (NR concentration 270 nM, RXRa partner concentration 90 nM)
# In short: as §1
# [5] = system: LXRb homodimer (NR concentration 270 nM)
# In short: as §1
# [6] = system: PPARa:RXRa (NR concentration 270 nM, RXRa partner concentration 90 nM)
# In short: as §1
# [7] = system: PPARg:RXRa (NR concentration 180 nM, RXRa partner concentration 90 nM)
# In short: as §1
# [8] = system: PPARg:RXRa 270nM:90nM, anti-RXR (NR concentration 270 nM, RXRa partner concentration 90 nM)
# In short: as §1
# [9] = system: PPARg:RXRa 30nM:10nM, anti-RXR (NR concentration 30 nM, RXRa partner concentration 10 nM)
# In short: as §1
# [10] = system: PPARg:RXRa 90nM:30nM, anti-RXR (NR concentration 90 nM, RXRa partner concentration 30 nM)
# In short: as §1
# [11] = system: PPARg:RXRa DBDmut IVT, anti-RXR (DBD mutation: RXRa K156A/R161A, NR concentration 270 nM, RXRa partner concentration 90 nM)
# In short: as §1
# [12] = system: PPARg:RXRa IVT, anti-PPARg (NR concentration 270 nM, RXRa partner concentration 90 nM)
# In short: as §1
# [13] = system: PPARg DBDmut:RXRa IVT, anti-PPARg (DBD mutation: PPARg1 K132A/R137A, NR concentration 270 nM, RXRa partner concentration 90 nM)
# In short: as §1
# [14] = system: PPARg DBDmut IVT, anti-PPARg (DBD mutation: PPARg1 K132A/R137A, NR concentration 270 nM)
# In short: as §1
# [15] = system: PPARg homodimer (NR concentration 180 nM)
# In short: as §1
# [16] = system: PXR:RXRa (NR concentration 270 nM, RXRa partner concentration 90 nM)
# In short: as §1
# [17] = system: PXR homodimer (NR concentration 270 nM)
# In short: as §1
# [18] = system: RARa:RXR (NR concentration 270 nM, RXRa partner concentration 90 nM)
# In short: as §1
# [19] = system: RARa homodimer (NR concentration 270 nM)
# In short: as §1
# [20] = system: RARb:RXRa (NR concentration 270 nM, RXRa partner concentration 90 nM)
# In short: as §1
Sequence,PBM binding z-score [1],PBM binding z-score [2],PBM binding z-score [3],PBM binding z-score [4],PBM binding z-score [5],PBM binding z-score [6],PBM binding z-score [7],PBM binding z-score [8],PBM binding z-score [9],PBM binding z-score [10],PBM binding z-score [11],PBM binding z-score [12],PBM binding z-score [13],PBM binding z-score [14],PBM binding z-score [15],PBM binding z-score [16],PBM binding z-score [17],PBM binding z-score [18],PBM binding z-score [19],PBM binding z-score [20]
CCTACTGGGCCAAAAAGGTAATTGATGCCGATAA,-0.234,-0.225,-0.561,-0.28,-0.84,0.543,0.593,1.19,-0.018,0.799,3.15,2.69,0.336,-0.668,-0.39,-0.331,-0.647,0.114,0.142,0.108
CGTCCAAGGTCAATGCAAGGTCAGTGAAAGCATT,7.23,5.69,4.1,5.16,1.06,5.79,4.73,5.14,2.05,3.82,3.53,4.28,0.246,0.606,5.89,6.14,2.19,6.91,2.02,
AGTCATAGTTCACTAGGTAACGTAAGATTCAGCT,0.829,1.51,0.415,1.11,0.233,3.01,3.89,3.82,1.59,2.88,1.88,3.43,1.06,0.768,1.27,1.17,0.241,1.21,0.337,
GCTCGGAGGACAAGGTCAGGGCTTTGTCCGTAGA,2.38,2.11,-0.64,1.71,-0.689,2.95,1.07,1.94,-0.338,0.806,-0.354,1.3,-0.608,-0.233,0.661,2.03,-0.681,2.71,-0.898,3.83
GCTGCTAGGTCAGGTTGGTCAACTAACGGGTACG,1.14,0.685,-0.134,0.695,-0.424,1.46,0.577,0.833,-0.708,0.0771,3.05,2.52,-0.717,-0.77,0.891,0.217,-0.382,0.842,-0.0438,
CCTACTGGGCCAAGGTCATTGAGCAGTCAAAGCA,3.17,3.17,0.657,2.72,-0.573,4.19,4.27,4.54,1.77,3.8,3.78,4.64,0.0966,0.249,1.29,3.5,1.2,3.64,-0.199,3.21
CCTAGTTGGTCAAGCTCACACACGCTATAGGTAC,0.0686,0.299,0.418,0.309,0.719,0.0262,0.838,0.282,0.0303,0.00108,1.68,1.17,0.0557,0.393,0.772,0.179,0.39,0.432,1.68,1.14
AGTCAAAGTTCATCTAGGTAACGAAAGATATGCT,6.43,5.78,4.68,3.86,1.83,5.26,7.04,6.66,3.55,5.72,0.744,4.11,1.97,1.3,3.18,5.26,6.53,4.34,2.16,5.15
TGAATGAGGTCAAAGATCAGGGAACGTGGCGTCG,7.57,6.26,1.74,4.88,2.72,6.45,9.41,8.31,7.23,9.22,5.48,6.25,2.11,0.903,2.17,5.41,1.74,6.5,1.38,4.99
CCTTACGGGTCACTCCAGGTTCTAGCATCGGAGT,4.8,4.87,0.141,2.7,-0.137,4.28,2.96,3.49,0.999,2.15,2.92,3.24,0.0574,-0.343,1.37,3.13,-0.323,3.39,0.55,3.63
AGTCCAAGTTCACTAGGTAACGTAAGATTCAGCT,1.35,1.68,0.49,0.985,0.056,2.69,2.6,2.95,0.796,1.91,2.21,3.58,1.01,0.63,0.72,2.45,2.13,1.17,0.555,
TAGCCTAGGTCATTCAGGCGCCAGTATAGAAAGC,5.09,3.26,0.555,2.5,0.661,3.35,2.01,2.37,0.32,1.41,1.59,2.61,0.787,-0.107,1.85,1.68,-0.342,2.44,-0.00217,3.56
CAAACTAGGTCACAGAGGACAAAGTCCGTGCGTA,4.82,3.84,1.45,2.96,0.637,5.52,9.51,7.79,5.58,7.51,8.78,9.01,7.7,3.32,4.15,3.52,2.3,3.22,1.21,4.54
CATACAGGGACAGCTAGGCCAGAGTAGGGACGGC,-0.116,-0.651,-0.464,-0.85,-0.351,-0.533,0.544,-0.673,-0.277,-0.633,-0.69,-0.181,-1.17,0.371,-0.647,-0.731,-0.605,-0.361,0.0521,0.723
CCTACTGGGCCATCAGGTGATTGATATCAACGTT,-0.454,-0.704,-0.341,-0.438,-0.864,0.426,1.29,1.63,0.102,1.27,3.79,4.34,0.38,-0.0432,-0.3,-0.668,-0.342,-0.448,-0.0417,0.0448
